For this experiment, the target named is furin, P09958. The experiment is described as follows: furin cleavage Z-score vs untreated control; higher = more cleavage, active = 3.5 or more, inactive = 1 or less, 8 variable residues between constant flanks. As for the experimental part:
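Multiplexed peptide-cDNA fusion cleavage assay. 8-mer variable peptides flanked by constant Cys-Ala (N-term) and Ala-Gly-Asn-Ala-Ser-Ala-Ser-Ala (C-term) and conjugated to a cDNA oligonucleotide were bead-immobilised via the N-terminus. They were treated with purified furin at a 1:10 enzyme:substrate ratio in 50 mM HEPES pH 7.5, 1 mM CaCl2, 100 mM NaCl for 7.5, 15 or 30 min. Released cDNA was counted by next-generation sequencing, and log counts versus no-furin controls were lowess-adjusted and converted to robust Z-scores.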

Results on 43 sequences are retold here after the supplement of paper PMC3545927.

This is one part of the list. No count for the full screen is at hand.

furin, P09958, sequence (P09958 whole entry, the tested form may be a part): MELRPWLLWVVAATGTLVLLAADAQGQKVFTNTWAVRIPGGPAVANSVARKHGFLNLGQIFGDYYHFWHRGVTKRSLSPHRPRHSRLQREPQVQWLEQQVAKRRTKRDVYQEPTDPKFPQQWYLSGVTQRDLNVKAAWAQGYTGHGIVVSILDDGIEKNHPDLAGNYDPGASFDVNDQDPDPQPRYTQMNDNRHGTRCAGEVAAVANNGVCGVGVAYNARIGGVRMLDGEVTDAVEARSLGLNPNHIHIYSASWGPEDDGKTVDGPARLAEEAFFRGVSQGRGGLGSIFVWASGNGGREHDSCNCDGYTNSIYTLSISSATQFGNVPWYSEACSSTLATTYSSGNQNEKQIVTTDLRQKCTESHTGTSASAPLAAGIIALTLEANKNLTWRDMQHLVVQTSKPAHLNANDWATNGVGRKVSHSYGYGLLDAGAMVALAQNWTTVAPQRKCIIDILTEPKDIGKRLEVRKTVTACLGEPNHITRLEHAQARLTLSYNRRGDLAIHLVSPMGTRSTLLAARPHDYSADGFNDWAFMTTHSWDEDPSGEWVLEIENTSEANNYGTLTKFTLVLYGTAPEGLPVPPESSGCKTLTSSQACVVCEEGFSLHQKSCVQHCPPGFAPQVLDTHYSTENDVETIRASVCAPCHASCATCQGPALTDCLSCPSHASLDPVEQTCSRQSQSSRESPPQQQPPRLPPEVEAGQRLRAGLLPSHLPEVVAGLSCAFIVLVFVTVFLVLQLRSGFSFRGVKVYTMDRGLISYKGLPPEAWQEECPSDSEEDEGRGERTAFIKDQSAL

On to CAHPDATYSRAGNASASA [HC455], for which the “furin cleavage Z-score” value was -0.242 (inactive) (7.5 min), -1.51 (inactive) (15 min) and -2.12 (inactive) (30 min).
The matching figures for CAHHNLVYSTAGNASASA [HC1387]: 0.206 (inactive), 0.355 (inactive) and 0.257 (inactive).
The matching figures for CAMPRRRGRFAGNASASA [FS-1037]: -0.497 (inactive), 1.44 and 2.55.
Consider CAPMSRGDRFAGNASASA [FS-701], for which the “furin cleavage Z-score” value (7.5 min) is -0.701 (inactive), the “furin cleavage Z-score” value (15 min) is -0.0648 (inactive) and the “furin cleavage Z-score” value (30 min) is 0.556 (inactive).
With CALWSRYGRFAGNASASA [FS-1034], the “furin cleavage Z-score” value runs as follows: (7.5 min) 0.532 (inactive); (15 min) 1.92; (30 min) -0.157 (inactive).
The like results for CASWNRVARTAGNASASA [FS-199] were, in that order, 4.98 (active), 4.02 (active) and 5.03 (active).
The matching figures for CAQWIRVKRTAGNASASA [FS-372]: 10 (active), 8.77 (active) and 8.64 (active).
The like results for CATRSRRGRFAGNASASA [FS-204] were, in that order, 2.71, 5.35 (active) and 4.64 (active).
In the case of CAPWITPRCLAGNASASA [HC461], the “furin cleavage Z-score” value (7.5 min) amounted to 1.9, the “furin cleavage Z-score” value (15 min) amounted to 1.18 and the “furin cleavage Z-score” value (30 min) was 0.0858 (inactive).
As for CASWTGALVTAGNASASA [HC1373], the “furin cleavage Z-score” value runs as follows: (7.5 min) 1.05; (15 min) 1.42; (30 min) 0.57 (inactive).
With CAQRSRQKKTAGNASASA [FS-1392], the “furin cleavage Z-score” value was -1.4 (inactive) (7.5 min), -0.885 (inactive) (15 min) and 0.286 (inactive) (30 min).
With CAPGSRKARFAGNASASA [FS-280], the “furin cleavage Z-score” value (7.5 min) was 7.61 (active), the “furin cleavage Z-score” value (15 min) was 8.81 (active) and the “furin cleavage Z-score” value (30 min) was 9.66 (active).
Consider CANLEVVTSTAGNASASA [HC2281], for which the “furin cleavage Z-score” value runs as follows: (7.5 min) 0.776 (inactive); (15 min) -1.12 (inactive); (30 min) -0.725 (inactive).
The like results for CAMKSRLRRTAGNASASA [FS-1035] were, in that order, 6.13 (active), 6.71 (active) and 5.42 (active).
For CAAKGRAGRSAGNASASA [FS-971], the “furin cleavage Z-score” value is, setting by setting: (7.5 min) 7.82 (active); (15 min) 7.81 (active); (30 min) 6.06 (active).
The like results for CAQLSRAGRSAGNASASA [FS-81] were, in that order, 6.21 (active), 8.4 (active) and 8.08 (active).
The matching figures for CAVRGRAGRSAGNASASA [FS-515]: 1.52, 1.9 and 0.698 (inactive).
The like results for CAPPSVASSSAGNASASA [HC1258] were, in that order, 0.0747 (inactive), 0.138 (inactive) and 0.956 (inactive).
Turning to CADHRRSVDSAGNASASA [FS-2628], the “furin cleavage Z-score” value by setting is: (7.5 min) -1.5 (inactive); (15 min) 0.662 (inactive); (30 min) 1.77.
The like results for CARCRRSVSSAGNASASA [FS-2548] were, in that order, 4.14 (active), 2.68 and 3.73 (active).
The matching figures for CARCRRTVSMAGNASASA [FS-1998]: 1.07, 2.14 and 4.65 (active).
The matching figures for CARSERDVLLAGNASASA [FS-3077]: 1.87, -0.515 (inactive) and 0.482 (inactive).
As for CARSARPLVQAGNASASA [FS-2085], the “furin cleavage Z-score” value reads like this: (7.5 min) -2.45 (inactive); (15 min) 0.432 (inactive); (30 min) -1.67 (inactive).
The matching figures for CASVAHDGAGAGNASASA [HC1556]: -0.273 (inactive), -3.13 (inactive) and 0.415 (inactive).
On to CAPDVVCCSMAGNASASA [HC2119], for which the “furin cleavage Z-score” value by setting is: (7.5 min) -0.96 (inactive); (15 min) 1.32; (30 min) -0.361 (inactive).
The matching figures for CAGSWSTVSSAGNASASA [HC1362]: 0.499 (inactive), -0.166 (inactive) and -0.172 (inactive).
Turning to CARSARDTAQAGNASASA [FS-3168], the “furin cleavage Z-score” value runs as follows: (7.5 min) 5.29 (active); (15 min) 5.99 (active); (30 min) 5.11 (active).
The like results for CARDVVCCSMAGNASASA [HC2113] were, in that order, 0.281 (inactive), -1.32 (inactive) and 2.45.
As to CARSARKSNFAGNASASA [FS-3073], the “furin cleavage Z-score” value was -1.18 (inactive) (7.5 min), 0.463 (inactive) (15 min) and -0.0584 (inactive) (30 min).
The like results for CARSARDVSSAGNASASA [FS-2302] were, in that order, 9.56 (active), 8.78 (active) and 6.82 (active).
Regarding CAYVGGPLTNAGNASASA [HC1501], the “furin cleavage Z-score” value (7.5 min) is -0.238 (inactive), the “furin cleavage Z-score” value (15 min) is -0.463 (inactive) and the “furin cleavage Z-score” value (30 min) is -0.523 (inactive).
The matching figures for CAQRVEFLVQAGNASASA [HC1470]: -0.81 (inactive), 1.84 and 0.832 (inactive).
For the sequence CAARGSPPSVAGNASASA [HC1256], the “furin cleavage Z-score” value was 0.929 (inactive) (7.5 min), -0.707 (inactive) (15 min) and 1.93 (30 min).
The matching figures for CAETITLPQDAGNASASA [HC897]: -1.02 (inactive), 0.648 (inactive) and -1.05 (inactive).
The matching figures for CAHVVTSTWVAGNASASA [HC2155]: -1.33 (inactive), 0.00684 (inactive) and -0.368 (inactive).
The like results for CASTACSAHLAGNASASA [HC2503] were, in that order, 0.199 (inactive), 1.42 and -0.356 (inactive).
In the case of CARMAWDMMMAGNASASA [HC319], the “furin cleavage Z-score” value by setting is: (7.5 min) -0.311 (inactive); (15 min) -0.626 (inactive); (30 min) -0.966 (inactive).
In the case of CATLPALSTGAGNASASA [HC501], the “furin cleavage Z-score” value was -1.14 (inactive) (7.5 min), 0.758 (inactive) (15 min) and -0.483 (inactive) (30 min).
Turning to CALKVPYFVRAGNASASA [HC614], the “furin cleavage Z-score” value by setting is: (7.5 min) -0.584 (inactive); (15 min) 0.223 (inactive); (30 min) 0.218 (inactive).
The like results for CAGASRSPRGAGNASASA [FS-237] were, in that order, 3.32, 4.49 (active) and 5.42 (active).
The like results for CAGAARLPRGAGNASASA [FS-777] were, in that order, 0.571 (inactive), 1.37 and 2.25.
The like results for CAGWLLSPRGAGNASASA [HC208] were, in that order, 0.27 (inactive), -1.63 (inactive) and 0.774 (inactive).
For CADRSRTPRGAGNASASA [FS-759], the “furin cleavage Z-score” value is, setting by setting: (7.5 min) 3.99 (active); (15 min) 4.25 (active); (30 min) 4.12 (active).
